Data on one compound can be found in PubChem BioAssay AID2284124 (EPA ToxCast).

Activity calls are given as the source filed them. The calls were made as follows: active = hit-call score of the fitted dose curve at least 0.9, where 1 is the maximum; inactive = score below 0.9.

The subject of the assay is guinea pig Atrial Natriuretic Factor (ANF, Non-Selective), gene 100135578. The experiment in a line: ERF_TW_GPCR_gANPA: Eurofins (ERF) Binding Assay for guinea pig Atrial Natriuretic Factor (ANF, Non-Selective). The protocol: ERF_TW_GPCR_gANPA is a biochemical, single-readout assay that uses extracted gene-proteins in a cell-free assay. Measurements were taken 1 hour after chemical dosing in a 96-well plate. See Atrial Natriuretic Factor (ANF, Non-Selective) Guinea Pig Binding Assay, Panlabs.ERF_TW_GPCR_gANPA is an assay component calculated from the ERF_TW_GPCR_gANPA assay. It is designed to measure radioligand binding using a type of binding reporter as detected by scintillation counting with radiometry technology.Data from the assay component ERF_TW_GPCR_gANPA was analyzed at the assay endpoint, ERF_TW_GPCR_gANPA, in the positive analysis fitting direction relative to DMSO as the negative control and baseline of activity. Using a type of binding reporter, loss-of-signal activity can be used to understand changes in binding as they relate to gene ANPA. To generalize the intended target to other relatable targets, this assay endpoint is annotated to the gpcr intended target family, where the subfamily is guanylyl cyclase.
This assay measures binding of Atrial Natriuretic Peptide to sites associated with the ANF. Guinea pig striatal membranes are prepared in Tris-HCl buffer pH 7.4. A 24 ug aliquot of membrane is incubated with 16 pM Atrial Natriuretic Peptide for 60 minutes at 4C. Non-specific binding is estimated in the presence of 0.1 uM ANF.
`O=C(/C=C/c1ccc(O)cc1)CC(=O)/C=C/c1ccc(O)cc1`: the compound was called inactive.
